# A selection: hits, their analogues and other compounds. The true share with any hit is near 3.6%.
# Pf apPOL inh – Pf-apPOL inhibitors, biochemical, fluorescence | 0.25% of 210,000 active | Recombinant Pf-apPOL, molecular beacon fluorescence, 1.5 h | Plasmodium falciparum apicoplast DNA polymerase (apPOL) | AID 1794808, 2022 | inhibition, % at 10 µM
# mHTT CaM bind – mutant huntingtin-calmodulin interaction inhibitors – biochemical, AlphaScreen, primary screen; 3.6% of 190,000 active; inhibition, % at 15 µM; P42858; AlphaScreen His-mHTT/GST-CaM binding, luminescence;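 also: 0% = both proteins with DMSO and 100% = one protein alone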
# * hit, by the source's call; · = not tested or not shown; ! = repeats disagree. Rule as the data show it: active = inhibition above about 50%; inactive = the rest.
SMILES,Pf apPOL inh,mHTT CaM bind
Cc1noc(C)c1S(=O)(=O)N1CCC(CC(=O)NCCCOC(C)C)CC1,-5,2
Cc1ccc(-c2nc(C(=O)NC(C)C)c3n2CCCCC3)cc1,-2,20
COc1ccc(C=C(C#N)C(=O)c2cc(C)on2)cc1,2,·
Cc1noc(C)c1S(=O)(=O)N1CCCC(c2nc(CNC(=O)C(C)C)cs2)C1 (configuration not stated),1,8
COC(=O)c1cc(Nc2ccccc2OC)c2cccc(OC)c2n1,0,0
O=C1C(=O)N(Cc2csc(-c3ccc(Cl)cc3)n2)c2ccc(Br)cc21,0,46
CC1(C)CC(=O)C2=C(C1)Nc1nc(-c3ccccc3)nn1C2c1ccc(F)cc1 (configuration not stated),-1,78*
O=S1(=O)C=C(Sc2cccc3cccnc23)c2ccccc21,6,68*
Cn1c2c(c(=O)[nH]c1=O)C(c1ccc(OCc3ccccc3)cc1)C1=C(N2)c2ccccc2C1=O (configuration not stated),-94,86*
N#CSC(CS(=O)(=O)c1ccc([N+](=O)[O-])cc1)c1ccccc1 (configuration not stated),-10,62*
O=C(Cc1ccc([N+](=O)[O-])cc1)NCc1ccc2[nH]c3c(c2c1)CCCC3,28,31
COc1cccc(/C=C2/N=C(SC)SC2=O)c1,4,6
COc1cc(OC)c(CNc2ccc3cn[nH]c3c2)cc1Br,-3,55*
O=S(=O)(NCCN1CCOCC1)c1ccc(C2CCCCC2)cc1,0,3
Cc1ccc(C2=N/C(=C\C(Br)=C\c3ccccc3)C(=O)O2)cc1[N+](=O)[O-],2,57*
Clc1ccc2c(c1)Nc1ccccc1S2,·,40
C=CCN1C(=O)/C(=C2/SC(N3CCCCC3)=NC2=O)c2cc(Br)ccc21,-4,52*
Cc1cccc(CNC(=O)c2nn(C)c3c2CN(C(=O)CC2CCCC2)CC3)c1,-10,55*
O=[N+]([O-])c1ccc(NN=C2CCCCCC2c2ccccc2)c([N+](=O)[O-])c1 (configuration not stated),-3,·
CC1CCCC(NC(=O)Cn2c(=O)[nH]c3ccsc3c2=O)C1C (configuration not stated),-5,-5
O=C(Nc1ccccc1[N+](=O)[O-])c1ccc(Br)c(S(=O)(=O)Nc2ccccc2)c1,6,23
CC(=O)N1c2ccccc2NC2=C(C(=O)CC(C)(C)C2)C1c1ccc([N+](=O)[O-])o1 (configuration not stated),1,2
COc1cc(OC)c(CNc2ccc(F)c(F)c2)cc1Br,8,10
COc1nccnc1NS(=O)(=O)c1ccc(NC(=O)c2cccc(F)c2)cc1,-1,8
CN(C)CC(O)Cn1c2ccc(Cl)cc2c2cc(Cl)ccc21 (configuration not stated),26,60*
SMILES,Pf apPOL inh,mHTT CaM bind
O=C1OC(c2ccc(Oc3ccccc3)cc2)=C/C1=C\c1ccco1,3,78*
O=c1cc(N2CCOCC2)[nH]n1-c1ccc([N+](=O)[O-])cc1,7,37
CCCCN(CCCC)S(=O)(=O)c1ccc(C(=O)Nc2nc(-c3ccccn3)cs2)cc1,-5,41
Fc1ccc(C2=Nc3ccc(F)cc3NC(c3ccccc3)=N2)cc1,-3,7
COC(N)=NC(=S)Nc1ccc(F)cc1F,4,·
CCCCC(=O)N1C/C=C\C(c2ccc(OC)cc2)N(Cc2ccc(F)cc2)C(=O)[C@@H]1Cc1ccccc1 (some centres not stated),0,47
COc1cc(OC)cc(C(=O)Nc2ccc3c(=O)cc(-c4ccc(C(C)(C)C)cc4)oc3c2)c1,-4,4
CC1(C)CC(CCN(Cc2ccccc2)C(=O)c2ccco2)(c2ccccc2)CCO1 (configuration not stated),-1,26
O=C(On1c(-c2ccccc2)nc2ccccc2c1=O)c1ccco1,-10,100*
O=C(NCc1ccccc1)N1CCC2(CC1)Nc1ccccc1-n1cccc12,-2,71*
Cc1ccsc1C(=O)NCc1ccc2c(c1)ncn2C(C)C,-2,16
CCCCCCN1C[C@@H](O)[C@H](n2cc(C3CC3)nn2)C[C@@H]1c1ccccc1,-2,30
CC1Oc2ccccc2N(Cc2nc(-c3ccc(Cl)c(F)c3)no2)C1=O (configuration not stated),-6,-19
Cc1ccnc(Nc2nc(-c3ccc4c(c3)OCO4)cs2)c1,-1,56*
O=C(NCCN1CCCCC1)C1Cc2cc(C(F)(F)F)ccc2N2CCOCC12 (configuration not stated),-4,31
Cc1ccc(C2=NC3(CCN(Cc4ccc(F)cc4)CC3)NC2=O)cc1,3,1
O=[N+]([O-])c1cccc(C2Nc3c(Cl)cccc3C3C=CCC32)c1 (configuration not stated),-1,75*!
CC1=C(C(=O)Nc2ccccn2)C(c2ccc(F)cc2)C2=C(CCCC2=O)N1 (configuration not stated),2,0
CN1C(=O)C(CC(=O)NC2CCCCCC2)Sc2ncccc21 (configuration not stated),3,-12
Cc1nn(-c2ccc(F)cc2)c2nc(N3CCC(NC(=O)CC(C)C)CC3)sc12,-8,4
CC1=CCC2C(=O)N(c3ccccc3OCC(=O)c3ccc(F)cc3)C(=O)C2C1 (configuration not stated),-4,1
CCCc1nc(-c2c(C)cc(C)nc2NC(=O)c2cc(C)cc(C)c2)no1,-1,0
O=C(CCS(=O)(=O)c1ccc(Br)cc1)Nc1cccc2c1CCCC2,-6,1
Nc1ncnc(Sc2nc3ccccc3o2)c1[N+](=O)[O-],2,75*
CCc1cc(-c2n[nH]c(C)c2Oc2ccccc2)c(O)cc1O,-10,81*
SMILES,Pf apPOL inh,mHTT CaM bind
Cc1cc(C)c(S(=O)(=O)N=C2C=CC(=O)C=C2)c(C)c1,-4,39
OCCNc1nc(NCc2ccc3c(c2)OCO3)nc2c1cnn2-c1ccc(F)cc1,-8,67*
COc1cccc(C2CC(c3ccc(I)cc3)Nc3ncnn32)c1OC (configuration not stated),-4,34
CC(=O)C1=C(C)NC(SCC(=O)c2ccc(F)cc2)=C(C#N)C1c1sccc1C (configuration not stated),-1,-71
Cc1ccc(N=CC=C2OC(C)(C)C(C)(C)O2)cc1,-1,56*
O=C(NC1CC2CC1CN2C(=O)NCCc1ccccc1)c1ccccc1 (configuration not stated),-3,2
COc1ccc(C(=O)N2CCC(COc3ccc(C(=O)NC(C)C)cc3)CC2)cc1,1,13
Cc1ccc(C2C(C#N)=C(N)OC3=C2C(=O)CCC3)o1 (configuration not stated),-1,1
O=C(Nc1ccc(Cl)cc1)c1cc(S(=O)(=O)NC2CCCC2)ccc1F,49,-3
COc1ccc(Cl)cc1C(=O)N1CCN(c2ccccc2F)CC1,-11,-1
O=C(/C=C/c1ccc(-c2ccccc2)o1)c1cccs1,1,28
CC(C)c1ccc(OCC(=O)Oc2ccc3c(c2)ncn3C)cc1,-11,-12
CC(=O)Nc1ccc(C2(C(=O)N3CCN(c4ccccc4)CC3)CCCCC2)cc1,-1,91*
Cc1oc2c3c(ccc2c(=O)c1-c1ccccc1)OCN(CC1CCCO1)C3 (configuration not stated),1,0
Cc1cc(C)cc(C(=O)N2CC=C(C(=O)NC(C)C)CC2)c1,-3,15
O=C1NC(c2ccc(-c3ccc(F)cc3)o2)Nc2sc3c(c21)CCCC3 (configuration not stated),19,63*
